p53 reactivator – restores transcriptional activity of mutant p53 | AID 504706 | 0.063% of 320,000 active | Potency, µM (doses to about 92.2 µM), for the others: top-dose activity change, positive = activation, most hits filed as activators | H1299 p53-A138V BP100-luciferase reporter, luminescence, 24 h; further: % of control where 0% means no effect; nearly all actives have a fitted effect of over 45% in size
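p53-null H1299 cells stably carrying temperature-sensitive p53-A138V and a BP100-luciferase reporter were pinned with compounds (4-point, 1:5 series) and held 24 hrs at 37 deg C. Luminescence was read 10 min after detection reagent.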
SMN2 splice enh – enhancers of SMN2 splice variant expression; HEK293 SMN2-luciferase splicing reporter, luminescence, 30-36 h; Potency, µM (titrated, usually from 46.1 µM), without a hit: at the top dose activity change, positive = activation, most hits filed as activators; 2.8% of 210,000 active; AID 1458; further: % of control where 0% means no effect; nearly all actives have a fitted effect of over 55% in size
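HEK293 cells carry an SMN2 minigene-luciferase reporter in which exon 7 inclusion puts luciferase in frame. Cells were seeded at 2000 cells/well, attached for 10-12 hours, then exposed to compounds for 30-36 hours at 37C before ONE-Glo luminescence.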
ELG1 genotox – genotoxicity induction in ELG1-luciferase HEK293T cells. HEK293T ELG1-luciferase reporter, luminescence, 16 h. Potency, µM (highest dose often 46 µM), for the others: at the top dose activity change, positive = activation, most hits filed as activators. 1.3% of 330,000 active. AID 504466; further: % of control where 0% means no effect; nearly all actives have a fitted effect of over 60% in size
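HEK293T cells expressing luciferase-tagged ELG1 were exposed to compound or DMSO vehicle for 16 hr at 37 °C and 5% CO2. Luciferase activity was then measured with ONE-Glo after 30 min at room temperature.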
Rab9 promoter act – Rab9 promoter activation; Huh7 Rab9 promoter-luciferase reporter, luminescence, 24 h; Potency, µM (doses to about 9.22 µM), without a hit: top-dose activation, negative = inhibition, usual class: activators; 2.8% of 320,000 active; AID 485297; further: % of control where 0% means no effect; nearly all actives have a fitted effect of over 60% in size
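Measured in stably transfected Huh7 cells bearing a Rab9 promoter–luciferase construct: 24 h compound treatment at 37 °C, followed by luminescence detection.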
NPC1 promoter act – activators of NPC1 promoter | Huh7 NPC1 promoter luciferase reporter, 24 h | Potency, µM (doses to about 9.22 µM), inactives show top-dose activation, most hits filed as activators | 2.4% of 320,000 active; further: % of control where 0% means no effect; nearly all actives have a fitted effect of over 60% in size
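Stably transfected Huh7 (NPC1 promoter→luciferase), 1500 cells/well in Opti-MEM + 10% FBS, 2 h settle, then compound 24 h at 37 °C. Luminescence after 10 min with Amplite reagent.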
FLuc modulator – counter-screen for miR-21 project: firefly luciferase inhibitors or activators; Potency, µM (titrated, usually from 57.5 µM), for inactives: at the highest dose activity change, negative = inhibition, actives largely listed as inhibitors; 6.9% of 360,000 active; P08659; purified FLuc, Km substrates, luminescence inhibition; AID 588342;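 further: plate controls were vehicle for no effect and reference inhibitor for full effect; nearly all actives have a fitted effect of over 55% in size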
Target sequence (P08659 whole entry, looked up): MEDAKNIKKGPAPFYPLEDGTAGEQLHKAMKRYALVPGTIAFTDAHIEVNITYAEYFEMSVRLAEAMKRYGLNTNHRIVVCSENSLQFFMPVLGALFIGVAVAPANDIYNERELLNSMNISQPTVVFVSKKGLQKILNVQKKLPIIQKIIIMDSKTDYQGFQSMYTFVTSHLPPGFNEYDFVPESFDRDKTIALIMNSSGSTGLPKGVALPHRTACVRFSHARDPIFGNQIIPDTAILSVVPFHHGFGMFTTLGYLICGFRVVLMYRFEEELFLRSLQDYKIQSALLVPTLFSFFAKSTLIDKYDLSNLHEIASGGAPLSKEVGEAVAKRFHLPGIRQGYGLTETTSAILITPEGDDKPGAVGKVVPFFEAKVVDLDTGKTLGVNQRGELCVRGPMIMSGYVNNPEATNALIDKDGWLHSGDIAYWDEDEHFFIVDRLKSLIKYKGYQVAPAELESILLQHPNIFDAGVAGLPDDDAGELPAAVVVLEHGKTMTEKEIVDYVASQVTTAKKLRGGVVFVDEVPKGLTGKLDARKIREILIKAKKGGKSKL
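Biochemical qHTS of compounds, final roughly 60 µM downward over six points, against 10 nM purified firefly luciferase using Km concentrations of substrates (10 uM D-luciferin, 10 uM ATP) in Tris acetate pH 7.5 buffer; luminescence output.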
* = called active by the depositor; ? = inconclusive; · = no result given. Shown are actives, neighbours in structure and some others; about 7.3% of the full set was active somewhere. The call rests on the fitted dose curve; in most records, active means well fitted curve in the direction sought with a large enough effect; inconclusive means small, poorly fitted or top-dose-only effect, or another doubt; inactive means no such curve, though single readings can be large; an effect the other way counts as inactive or inconclusive. Potency means the concentration at half of the fitted maximal effect.

SMILES	p53 reactivator	SMN2 splice enh	ELG1 genotox	Rab9 promoter act	NPC1 promoter act	FLuc modulator
CC(C)(C)c1ccc(C(=O)c2c[nH]c(C(=O)O)c2)cc1	-7.3%	12.6µM*	13.2%	?	?	2.13µM*
CC1CN(C(=O)c2cccc(COc3ccccc3Cl)c2)CC(C)O1 (stereo unspecified)	-1.1%	11.2µM*	?	?	3.55µM*	15.1µM*
Cc1ccc(N2C(=O)C3C(C2=O)N2CCCN2C3c2ccccc2)cc1C (stereo unspecified)	0.9%	-8.3%	1.2%	-1.0%	-1.9%	-3.3%
CCSc1ncc(/C=N/Nc2ccc(F)cc2)n1C	7.9%	11.2µM*	27.0%	?	?	10.7µM*
COc1ccc(/C=C2\SC(=O)N(CCC(=O)N(C)C3CCS(=O)(=O)C3)C2=O)cc1 (stereo unspecified)	3.3%	·	16.7%	25.7%	28.0%	10.7µM*
Cc1ccc(C(=O)Nc2cc(-c3nc4cc(Cl)ccc4o3)ccc2C)c(C)c1	·	-7.5%	·	·	·	4.9%
O=c1cnc2cnc(Oc3cccc(Cl)c3)nc2n1Cc1ccc(F)cc1	·	-21.8%	·	·	·	·
O=c1oc2cc(O)ccc2cc1-c1nc(-c2ccc(Cl)c(Cl)c2)cs1	·	·	·	·	·	-3.7%
COc1ccccc1NC(=O)c1ccc(Br)o1	21.4%	26.5%	?	-5.2%	1.1%	-13.9%
COc1cc(C(c2c(C)[nH][nH]c2=O)c2c(C)[nH][nH]c2=O)ccc1OCc1ccc([N+](=O)[O-])cc1	?	17.8µM*	18.4µM*	-0.4%	18.6%	-19.7%
Cc1[nH]c2ccccc2c1C(=O)C(=O)NC1CC1	8.6%	·	?	1.26µM*	?	9.53µM*
COc1ccc2nc(-c3ccc(N)cc3)[nH]c2c1	-26.4%	?	?	24.4%	?	3.79µM*
O=C(/C=C\Nc1ccc2c(c1)OCO2)c1cccs1	9.6%	·	1.03µM*	0.562µM*	1.41µM*	0.12µM*
Cc1ccc(-c2nc3sc4c(c3c(=O)n2N)CCCC4)cc1	?	11.2µM*	?	0.631µM*	1.26µM*	2.13µM*
O=C(Cn1ncn2c(cc3sccc32)c1=O)NCCc1ccccc1	·	4.9%	·	·	·	-5.8%
CN(C(=O)COC(=O)CNC(=O)c1sc2ccccc2c1Cl)C1CCS(=O)(=O)C1 (stereo unspecified)	26.3%	·	-2.1%	·	·	·
Cc1cc(C(=O)N/N=C/c2ccncc2)c2ccccc2n1	-3.8%	·	-2.3%	-4.5%	-0.4%	2.2%
Cc1ccc(-c2nc(N3CCOCC3)sc2C(=O)N2CCCCC2)cc1	-12.3%	7.9%	-0.6%	-1.3%	0.8%	-5.2%
COc1ccc(CNC(=O)c2cnn3c(C)c(Cc4ccc(F)cc4)c(C)nc23)cc1	·	·	·	·	·	-5.0%
O=C(CCN1C(=O)/C(=C\c2ccccc2F)SC1=S)Nc1ccc(C(=O)O)c(O)c1	16.8%	·	3.2%	0.7%	-3.6%	5.36µM*
Cc1ccc(O)c(NC(=O)c2noc(C(C)C)c2[N+](=O)[O-])c1	?	29.5%	?	-2.8%	-1.7%	19µM*
O=C(CCCN1C(=O)/C(=C/c2ccccc2Cl)SC1=S)NCCCN1CCOCC1	-1.5%	·	-18.4%	-11.3%	-12.6%	16.9µM*
Cc1cccc(Cc2cnc(NC(=O)c3ccc(C)o3)s2)c1	?	-2.1%	5.8µM*	?	?	9.53µM*
COc1cc(/C=C/c2ccc3cccc(O)c3n2)cc(OC)c1OC	19.6%	·	?	22.7%	25.9%	?
CC(=O)Nc1sc(-c2ccc(Cl)cc2)nc1-c1ccccc1	-4.5%	·	1.0%	-3.4%	-7.4%	-14.2%
CCOC(=O)N1CCc2c(sc(NCc3sccc3C)c2C(=O)Nc2ccccc2OCC)C1	·	·	·	·	·	-16.3%
COc1ccc(SC[C@H](CC(C)C)N2CCN(C)CCC2=O)cc1	9.0%	·	?	20.5%	?	?
